Laboratory results: PubChem BioAssay AID1851 (National Center for Advancing Translational Sciences (NCATS), 2009)
Values joined by “and” are separate entries in the source; they are usually repeats but may differ in a detail not shown here. Equal values may be shown once. In all, about 16,000 compounds went through this assay and about 5,800 (36%) were called active. Not shown: some 23% with an inconclusive outcome. Some of the results follow. Unmarked numbers belong to inactive results. The call rests on the fitted dose curve; in most records, active means well fitted curve in the direction sought with a large enough effect; inconclusive means small, poorly fitted or top-dose-only effect, or effect the other way; inactive means no such curve, though single readings can be large or run the other way.

biological target: Cytochrome P450 2C19 (Homo sapiens) (UniProt P33261); assay: Cytochrome panel assay with activity outcomes; settings: recombinant CYP, pro-luciferin dealkylation, luminescence, p450-cyp2c19; series mostly up to 57.1 µM; activity, negative = inhibition: at the top concentration
Experimental: The P450 gene superfamily is involved in the metabolism and clearance of xenobiotics. This assay used various human CYP P450 isozymes to measure the dealkylation of various pro-luciferin substrates to luciferin. The luciferin is then measured by luminescence after the addition of a luciferase detection reagent. Pro-luciferin substrate concentration in the assay was equal to its KM for its CYP P450 isozyme. Inhibitors and some substrates limit the production of luciferin, and decrease measured luminescence.
NCGC Assay Protocol Summary:
1, Reagent, 2 uL, Isozyme and Pro-Luciferin
2, Library compounds, 23 nl, 40 uM to 0.24 nM dilution series
3, Controls, 23 nl, Isozyme specific inhibitor
4, Reagent, 2 uL, NADPH regeneration solution
5, Incubation time, 60 min, Isozyme specific temperature
6, Reagent, 4ul, Detection reagent
7, Incubation time, 20 min, Isozyme specific temperature
8, Detection, 1 sec, ViewLux luminescent read
The luciferase-based P450-GloTM Screening Systems were obtained from Promega (Madison, WI) for CYP 1A2 (V9770), CYP 2C9 (V9790), CYP2 C19 (V9880), CYP 2D6 (V9890), and CYP 3A4 Luciferin-PPXE (V9910) and were adapted for 1,536-well microplates and an automated protocol. The control compounds furafylline for 1A2 (F124), sulfaphenazole for CYP 2C9 (S0758), ketoconazole for CYP 2C19 (K1003), quinidine for 2D6 (Q3625), and ketoconazole for 3A4 (K1003) were purchased from Sigma Aldrich (St. Louis, MO). Recombinant P450 enzymes were obtained from baculovirus constructs expressed in insect cells (BD/Gentest).
Medium-binding white solid Kalypsys plates used. Mixtures kept on ice. 1A2: 10 nM 1A2, 100 uM Luc-ME, 100 mM KPO4; 2C9: 10 nM 2C9, 100 uM Luc-H, 25 mM KPO4; 2C19: 5 nM 2C19, 10 uM Luc-H EGE, 50 mM KPO4; 2D6: 5 nM 2D6, 30 uM Luc-ME EGE, 100 mM KPO4; 3A4: 10 nM, 25 uM Luc-PPXE. All amounts are reflected in their final concentration, working concentration is 2x.
NADPH regeneration solution: 1.3 mM NADP+, 3.3 mM glucose-6-phosphate, 3.3 mM MgCl2, 0.4 U/mL glucose-6-phosphate dehydrogenase for all isozymes, 200 mM KPO4 for 3A4. Mixture prepared at RT but kept on ice during automated run.
RT incubation in auxilliary plate hotel for 1A2, 2D6, and 3A4; 37C for 2C9 and 2C19.
Keywords: P450, CYP1A2, CYP2C19, CYP2C9, CYP2D6, CYP3A4, Luciferase, MLSMR, MLSCN, NIH Roadmap, qHTS, NCGC
On the % scale 0 is the no-effect control and ±100 the full control effect.

Cytochrome P450 2C19 (Homo sapiens), sequence (P33261 whole entry, looked up): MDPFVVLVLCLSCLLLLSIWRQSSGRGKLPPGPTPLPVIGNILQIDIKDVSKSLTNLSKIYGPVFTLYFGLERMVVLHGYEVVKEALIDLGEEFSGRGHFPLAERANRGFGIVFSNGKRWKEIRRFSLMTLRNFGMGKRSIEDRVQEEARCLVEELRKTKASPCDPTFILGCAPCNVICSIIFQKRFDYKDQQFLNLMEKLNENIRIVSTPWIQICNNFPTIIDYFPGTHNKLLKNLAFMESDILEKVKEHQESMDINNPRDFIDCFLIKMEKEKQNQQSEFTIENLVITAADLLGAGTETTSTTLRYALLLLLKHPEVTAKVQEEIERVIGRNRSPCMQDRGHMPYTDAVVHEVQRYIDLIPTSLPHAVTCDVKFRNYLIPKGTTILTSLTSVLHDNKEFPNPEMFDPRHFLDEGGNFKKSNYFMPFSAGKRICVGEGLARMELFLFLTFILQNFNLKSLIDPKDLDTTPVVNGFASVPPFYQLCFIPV

Compound | AC50 | activity, negative = inhibition
Cc1nc2ncnn2c(C)c1CCC(=O)NCc1ccccc1 | – | -23.7%
CN(C)CCNC(=O)Cn1nc(-c2ccc(Cl)cc2)ccc1=O | – | -7.39%
COc1cc2c(cc1OC)-c1cc(NCc3ccccn3)nc(=O)n1CC2 | – | 7.74%
Cc1cc(C(=O)OCC(=O)NCCC(C)C)c2ccccc2n1 | 14.1 µM (active) | –
O=C(N/N=C\c1cn(-c2ccccc2)nc1-c1ccccc1)c1ccc2c(c1)OCO2 | 3.16 µM (active) | –
C/C(=N/NC(=O)Cc1cccn1C)c1ccccc1 | 10 µM (active) | –
CC(C)[C@H]1C(=O)C(C(N)=O)=C(O)[C@]2(O)C(=O)C3=C(O)c4c(O)ccc(N(C)C)c4C[C@H]3C[C@@H]12 | – | 4.29%
CCOc1ccc(C(=O)NC(=S)N(Cc2ccccc2)Cc2ccccc2)cc1 | 8.91 µM (active) | –
COc1cccc(-c2cc(NCc3ccccc3)ncn2)c1 | 7.94 µM (active) | –
COCCn1c(=O)c(-c2ccc(F)cc2)nc2cncnc21 | – | -31.8%
CCC(CC)C(=O)NCc1ccc2c(c1)cc(C)n2C | 14.1 µM (active) | –
Cc1noc2ncnc(Oc3ccc4ccccc4c3)c12 | 7.08 µM (active) | –
NC1=C2NC=N[C@@H]2N(C/C=C\c2ccccc2)C=N1 | – | 7.43% [at 11.4 µM]
Cc1ccc(N2C(=O)CC(c3ccsc3)C3=C2CC(C)(C)CC3=O)cc1 (configuration not stated) | 2.51 µM (active) | –
COCC(=O)N1CCC2(CC1)CCN(c1ccccn1)CC2 | inactive | –
Cn1c(CC(=O)Nc2ccc(Cl)c(Cl)c2)nnc1SCC(=O)N1CCN(c2ccccc2)CC1 | 14.1 µM (active) | –
NC(=O)c1cccc(N)c1 | – | -27.6%
CC(C)NC(=O)N1CCCC2(CCN(C(=O)c3ccco3)CC2)C1 | – | -17.9%
C[C@H]1CN(S(=O)(=O)c2cccc3cnccc23)CCN1 | – | -17.5%
CCCN(CCC)C(=S)NC(=O)c1ccc(Cl)cc1Cl | 2.51 µM (active) | –
Cc1cc2ccccc2n1CCNC(=O)C1CCCC1 | 1.26 µM (active) | –
C[C@]1(c2ccccc2)OC(C(=O)O)=CC1=O | – | -35.6%
CCNc1nnc(-c2ccncc2)s1 | 5.01 µM (active) | –
O=c1sc2ccccc2n1CCCOc1ccccc1 | 1.12 µM (active) | –
COc1cc(C(=O)NC(=S)Nc2cccc(-c3cc4ccccc4oc3=O)c2)cc(OC)c1OC | 5.01 µM (active) | –

Compound | AC50 | activity, negative = inhibition
CC(=O)OC[C@@H]1O[C@H](CCO/N=C(\C)CCN2CCCc3nc(C)c(C)cc32)C=C[C@@H]1OC(C)=O | – | 38.8% [at 11.4 µM]
Cc1cc(NC(=O)COC(=O)c2ccc(S(=O)(=O)N3CCCc4ccccc43)cc2)no1 | 4.47 µM (active) | –
O=C(c1cccc(F)c1)N1CCC2(CC1)CN(c1ccc(-c3ccccc3)cc1)C2 | – | -6.52%
O=[N+]([O-])c1ccc2c(c1)Cc1cc(N=Cc3ccc4c(c3)OCO4)ccc1-2 | – | -19.5% [at 11.4 µM]
COc1cc(O)oc1C=Nc1ccc(Cl)cc1 | 6.31 µM (active) | –
CCC(CC)c1nnc(NC(=O)COc2ccc3c(C)cc(=O)oc3c2)s1 | inactive | –
Clc1ccc(CSc2nnc(-c3sccc3-n3cccc3)o2)cc1 | 1.12 µM (active) | –
Cn1c(=O)c2c(nc(N3CCN(c4ccccn4)CC3)n2Cc2ccccc2Cl)n(C)c1=O | 3.16 µM (active) | –
CC(=O)Nc1ccc(S(=O)(=O)N2CCN(c3nc(NC4CCCC4)c4ccccc4n3)CC2)cc1 | 7.08 µM (active) | –
CC(=O)N1CCC2(CCCN(C(c3ccccc3)c3ccccc3)C2)CC1 | 15.8 µM (active) | –
CC(=O)N1CCC2(CC1)CN(C(c1ccccc1)c1ccccc1)C2 | – | 16.5%
CCOc1ccc(NC(=O)c2ccc(Br)o2)c([N+](=O)[O-])c1 | – | 27%
CCOC(=O)c1cc2sc(C)cc2n1CCCN1C(=O)c2ccccc2C1=O | 3.98 µM (active) | –
CCC(C)n1c(NC(=O)c2ccccc2)c(C#N)c2nc3ccccc3nc21 (configuration not stated) | 28.2 µM (active) | –
CCNc1ncc2ncc(=O)n(Cc3cccc(OC)c3)c2n1 | 2 µM (active) | –
CC(Cc1ccccc1)C(=O)NCc1ccccn1 (configuration not stated) | – | -18.2%
CC(/C=N/NC(=O)c1cccc([N+](=O)[O-])c1)=C\c1ccccc1 | – | -12%
CNc1ncncc1-c1ccccc1OC | – | -6.59%
CC(C)(CO)Cc1cc(C(C)(C)C)c(O)c(C(C)(C)C)c1 | 25.1 µM (active) | –
Cn1c(=O)c2[nH]c(COCc3nc4c([nH]3)c(=O)n(C)c(=O)n4C)nc2n(C)c1=O | – | 25.6% [at 11.4 µM]
C[C@@H](c1ccccc1)N1C(=O)[C@H]2[C@H]3[C@H](O)[C@H](O)C/C(=N/OC[C@@H](O)COCc4ccco4)[C@H]3CC[C@@H]2C1=O | – | -25% [at 11.4 µM]
COc1ccc(NC(=O)c2cccs2)c([N+](=O)[O-])c1 | – | -28.2%
CCC(CC)C(=O)Nc1cccc(/C(C)=N\NC(=O)c2ccc(C)s2)c1 | – | 1.98%
Cn1c(=S)c2[nH]c(SCCN3C(=O)c4ccccc4C3=O)nc2n(C)c1=O | – | 17.2% [at 11.4 µM]
c1cc(CSSCc2ccncc2)ccn1 | 1.26 µM (active) | –

Compound | AC50 | activity, negative = inhibition
NC(N)=NC(N)=Nc1ccc(S(=O)(=O)O)cc1 | – | 10.1% [at 11.4 µM]
CC(C)(C)n1ncc2c(=O)n(CC(=O)NCc3ccccc3Cl)cnc21 | 14.1 µM (active) | –
O=C(/C=C/c1ccc2ccccc2c1)c1ccoc1 | 2 µM (active) | –
C=CCNC(=S)N1CCN(c2ncc3c(=O)c(C(=O)O)cn(CC)c3n2)CC1 | – | -24.5%
CC1=CC(=C2C(=O)c3ccccc3C2=O)C=C(C)N1Cc1ccco1 | 4.47 µM (active) | –
CC1(C)CCC(NC(=O)[C@H](N)CCC(=O)O)CC1 | – | 12.9%
Nc1nc(Cl)cc(N2CCOCC2)n1 | – | -18.1%
COc1ccc(CNc2ncnc3ccc(-c4ccccc4CN(C)C)cc23)c(OC)c1 | 15.8 µM (active) | –
Cc1cccc(C)c1NC(=O)/C(C#N)=C/c1cccs1 | 4.47 µM (active) | –
CCn1c(CC(=O)Nc2ccc(C)cc2)nnc1SCC(=O)NCCc1ccccc1 | 22.4 µM (active) | –
COCCn1c(=O)c(-c2cn(C)c3ccccc23)nc2cnc(Oc3cccc(Cl)c3)nc21 | – | -13.6%
CCC(NC(=O)c1ccccc1NC(=O)c1ccco1)C(=O)NC1CCCCC1 (configuration not stated) | 15.8 µM (active) | –
CNc1ccc(Br)cc(C(=O)/C=C/c2ccc3c(c2)OCO3)c1=O | 1.78 µM (active) | –
CC(C)Oc1ccc2ccccc2c1C=O | 10 µM (active) | –
O=C(Nc1cccnc1Cl)C1c2ccccc2Oc2ccccc21 | 0.794 µM (active) | –
COc1cccc(-c2[nH]nc3c2C(c2ccsc2)C(C#N)=C(N)O3)c1 (configuration not stated) | 0.447 µM (active) | –
O=C(O)[C@@H](O)[C@@H](O)[C@@H](O)[C@@H](O)c1nc2ccccc2s1 | 3.16 µM (active) | –
CCNc1ccc(Br)cc(C(=O)/C=C/c2ccc3c(c2)OCO3)c1=O | 3.98 µM (active) | –
CN1CCN(NC(=O)CN2C(=O)/C(=C/c3c(Cl)cccc3Cl)SC2=S)CC1 | 4.47 µM (active) | –
Cc1ccccc1C(=O)N/N=C/c1ccncc1 | 39.8 µM (active) | –
C[N+](C)(C)c1ccc([C@H](N)C(=O)O)cc1 | – | -19.4% [at 11.4 µM]
O=C1Nc2ccccc2C1=Nc1ccc(S(=O)(=O)Nc2nccs2)cc1 | – | 21.4% [at 11.4 µM]
COC(=O)C1(CC(C)C)C=C2C(=C(c3ccccc3)C(=O)C2C)CN1 (configuration not stated) | 39.8 µM (active) | –
COc1ccc(C[N+](C)(C)N)cc1OC | – | 22.8% [at 11.4 µM]
O=C1CCCN1CC(O)CS(=O)(=O)c1ccccc1 (configuration not stated) | – | -6.21%

Compound | AC50 | activity, negative = inhibition
CNC(=O)c1nnn(Cc2ccccc2)c1NC(=O)C(F)(F)F | – | -10.7%
COc1ccc2[nH]cc(CCNc3ncncc3-c3ccccc3C(F)(F)F)c2c1 | 0.251 µM (active) | –
CCOc1ccc(NC(=S)NC(=O)/C=C/c2ccc(OC)c(OC)c2)c([N+](=O)[O-])c1 | – | -44.3%
O=C(C[C@@H]1C=Cc2ccccc2N1C(=O)c1ccccc1)c1ccccc1 | 0.501 µM (active) | –
O=[N+]([O-])C1=CC=C2C(=NC3(CCCCC3)N2O)C1=NC1CCCCC1 | 3.16 µM (active) | –
COc1ccccc1NC(=O)CN1CCN(C2c3ccccc3-c3ccccc32)CC1 | 0.708 µM (active) | –
CN(CCc1ccc(Cl)c(Cl)c1)C[C@@H](O)COc1ccc(NS(C)(=O)=O)cc1 | 2 µM (active) | –
CC(=O)Nc1ccc(NC(=O)C2CCN(S(=O)(=O)c3cccc4nonc34)CC2)cc1 | – | -27.7%
COc1ccccc1N1CCN(CCN(C(=O)C2CCCCC2)c2ccccn2)CC1 | – | -20.8%
COC(=O)C/C=C\[C@@H](C)[C@@H](/C=N\O[C@@H](C)c1cn([C@H](CO)Cc2ccccc2)nn1)OC | – | -27.6% [at 11.4 µM] and -8.78% [at 11.4 µM]
CC(=O)NN1C(=O)c2ccc(Oc3ccc([N+](=O)[O-])cc3)cc2C1=O | – | -26.5%
OCCCNCc1ccccn1 | – | 31.9% [at 11.4 µM]
O=C(O)c1ccccc1-c1ccc(/C=c2\sc3nc4cc(Br)cnc4n3c2=O)o1 | 35.5 µM (active) | –
Cc1ccc2c(C)nc(Nc3nc(CSc4nc5ccccc5[nH]4)cc(=O)[nH]3)nc2c1 | 7.08 µM (active) | –
NNC(=O)c1nn(-c2ccc(Cl)cc2)ccc1=O | – | 86.7%
C[N+]1(NCC[N@@+]2(C)CCc3ccccc3C2)CCCCC1 | – | 13.4% [at 11.4 µM]
N#Cc1cc2[nH]c(=O)c(=O)[nH]c2cc1[N+](=O)[O-] | – | -9.46%
CCCCCC1=C2CNC(Cc3ccccc3)(C(=O)OC)C=C2C(C)C1=O (configuration not stated) | 6.31 µM (active) | –
C=CCNc1nc(-c2ccc(Cl)cc2)cs1 | 3.16 µM (active) | –
NNC(=O)c1ccc[n+](CCc2ccccc2)c1 | – | -21.6% [at 11.4 µM]
Cc1ccc(NC(=O)CN2C(=O)S/C(=C\c3cccn3C)C2=O)cc1 | – | -11.2%
O=C(CCOc1ccccc1)Nc1ccccc1 | 3.55 µM (active) | –
